ELG1 DNA repair: inhibitors of ELG1-dependent DNA repair in HEK293T cells | HEK293T ELG1-luciferase reporter, luminescence, 16 h; DNA damage induced by 5-fluorouridine | Potency, µM (highest dose often 46.1 µM), for the others: at the top dose activity change, negative = inhibition, usual class: inhibitors | hit rate 2.3% among 330,000; further: on the % scale 0 is the no-effect control and ±100 the full control effect; nearly all actives have a fitted effect of over 55% in size
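Cells (2,000 per well) received 5-fluorouridine plus test compound or DMSO and were incubated 16 hr at 37 °C, 5% CO2. Luciferase activity was read by luminescence 30 min after ONE-Glo addition; signal suppression marked inhibition of damage-induced ELG1 function.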
PGK inhibitor: T. brucei PGK inhibition. P07378. PGK/GAPDH coupled, Kinase-Glo luminescence, 60 min. Potency, µM (top dose mostly 57.5 µM), for inactives: at the top dose activity change, negative = inhibition, actives largely listed as inhibitors. hit rate 0.043% among 380,000. AID 602233; further: on the % scale 0 is the no-effect control and ±100 the full control effect; nearly all actives have a fitted effect of over 60% in size
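Luminescent ATP detection (Kinase-Glo Plus) follows a 60-minute room-temperature incubation, with wells lacking PGK as controls. Buffer: 100 mM TEA (pH 7.6), 5 mM MgCl2, 0.01% Tween-20. Coupling enzyme GAPDH (100 nM final) supplies unstable 1,3-BPG in-well.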
Rango dissoc inh: prevents RanGTP from dissociating the Rango-importin beta complex; AID 540253; Biochemical FRET Rango-importin beta, RanGTP-induced dissociation; hit rate 0.071% among 340,000; Potency, µM (doses to about 46.1 µM), for the others: at the highest dose activity change, negative = inhibition; O95149+P62826; calls by dose curve; further: % of control where 0% means no effect; nearly all actives have a fitted effect of over 45% in size
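FRET read at 45 min, room temperature: inhibitors block the CFP/YFP signal rise when RanGTP (0.6 uM Ran, 2 mM GTP, 0.2 uM RCC1) frees Rango (0.1 uM) from importin beta (0.25 uM). Pre-read after 5 min compound exposure flags interference.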
Tb PFK block: inhibitors of T. brucei phosphofructokinase; O15648; T. brucei PFK, ADP-Glo luminescence; Potency, µM (titrated, usually from 57.5 µM), for the others: top-dose activity, negative = inhibition, actives largely listed as inhibitors; hit rate 0.17% among 330,000; AID 485367;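 further: 0% = uninhibited 1x PFK enzyme wells and -100% = no-enzyme wells; nearly all actives have a fitted effect of over 60% in size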
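PFK 1.25 nM, F6P 0.5 mM, ATP 0.1 mM, 0.1 M TEA pH 8.0, 5 mM MgCl2, 0.01% Tween20, 0.1% BSA; 45 min RT. ADP-Glo readout. qHTS titration up to 57 uM; curves fitted, compounds curve-classed.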
Rango complex inh: inhibitors of Rango-importin beta complex formation. Q14974. Rango CFP/YFP FRET sensor + importin beta, 45 min. Potency, µM (doses to about 92.2 µM), inactives show at the top dose inhibition of complex formation. hit rate 0.031% among 340,000. AID 540263; calls by dose curve;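 further: 0% = DMSO wells and 100% = buffer wells lacking importin beta; nearly all actives have a fitted effect of over 15% in size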
Target sequence (Q14974 whole entry, looked up): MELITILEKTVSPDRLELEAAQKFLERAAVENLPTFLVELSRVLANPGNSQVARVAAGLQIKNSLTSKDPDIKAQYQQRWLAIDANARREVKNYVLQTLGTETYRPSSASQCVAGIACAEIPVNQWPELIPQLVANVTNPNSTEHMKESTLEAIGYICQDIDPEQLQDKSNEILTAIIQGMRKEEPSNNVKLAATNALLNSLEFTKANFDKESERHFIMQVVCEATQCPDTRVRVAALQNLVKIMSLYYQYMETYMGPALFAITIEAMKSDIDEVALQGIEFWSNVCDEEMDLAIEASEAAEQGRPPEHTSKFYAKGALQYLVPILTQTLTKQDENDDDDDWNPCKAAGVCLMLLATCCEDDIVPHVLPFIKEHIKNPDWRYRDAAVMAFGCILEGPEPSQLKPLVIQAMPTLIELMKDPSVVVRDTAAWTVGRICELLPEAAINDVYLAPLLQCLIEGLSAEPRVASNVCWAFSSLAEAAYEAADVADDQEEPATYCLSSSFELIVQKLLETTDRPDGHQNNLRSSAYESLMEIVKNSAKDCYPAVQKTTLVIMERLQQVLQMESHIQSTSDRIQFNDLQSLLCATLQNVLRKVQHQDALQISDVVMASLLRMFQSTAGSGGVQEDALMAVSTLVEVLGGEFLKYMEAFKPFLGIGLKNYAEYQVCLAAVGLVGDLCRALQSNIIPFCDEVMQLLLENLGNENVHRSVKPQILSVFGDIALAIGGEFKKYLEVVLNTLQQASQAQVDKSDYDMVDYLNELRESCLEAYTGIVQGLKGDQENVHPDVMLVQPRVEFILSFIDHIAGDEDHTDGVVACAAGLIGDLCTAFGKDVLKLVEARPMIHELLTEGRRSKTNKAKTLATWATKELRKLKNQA
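Inhibition scored from the CFP 486 nm/YFP 530 nm FRET ratio 45 min after adding 0.125 microM importin beta to 50 nM Rango biosensor preincubated 5 min with compound (room temperature, PBS with DTT, Tween-20, BSA). No-importin wells as positive control.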
PKM2 activator: PKM2 (human) enzyme activation; P14618; purified PKM2, Kinase-Glo ATP luminescence, activation; response scale: 0% is enzyme alone, no compound; Potency, µM (doses to about 57.5 µM), without a hit: at the top dose activation, hits mostly activators; hit rate 0.34% among 260,000; AID 1631; further: on the % scale 0 is the no-effect control and ±100 the full control effect; nearly all actives have a fitted effect of over 55% in size
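Kinase-Glo luminescence reports ATP generated from ADP (0.1 mM) and PEP (0.5 mM) by purified hPK-M2 after 1 h at room temperature, pH 7.2 imidazole buffer; intermediate enzyme activity allows detecting inhibitors and activators.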
Numbers without * were called inactive; i = inactive; ? = inconclusive; / = no result given; [ ] = dose if it differs, or a comment. The list is not random: actives were taken first. Their share in the collection is about 2.4%. Unless noted, the call rests on the fitted dose curve; in most records, active means well fitted curve in the direction sought with a large enough effect; inconclusive means small, poorly fitted or top-dose-only effect, or another doubt; inactive means no such curve, though single readings can be large; an effect the other way counts as inactive or inconclusive. Potency means the concentration at half of the fitted maximal effect.

SMILES	ELG1 DNA repair	PGK inhibitor	Rango dissoc inh	Tb PFK block	Rango complex inh	PKM2 activator
N#Cc1cccc(NC(=O)CN2C(=O)NC(Cc3ccccc3)C2=O)c1 (stereo not given)	-7%	-6%	-8%	-2%	6%	-3%
Cc1ccc(S(=O)(=O)N2CCCCC2)cc1NC(=O)COC(=O)c1ccc(=O)[nH]c1	2%	i	8%	-3%	?	/
CCN(CC)c1ccc2cc(-c3nc4sc5c(c4c(=O)[nH]3)CCC(C(C)(C)C)C5)c(=O)oc2c1 (stereo not given)	/	i	/	/	/	/
Cn1cnnc1Sc1cc(N2CCN(S(=O)(=O)c3ccc4ccccc4c3)CC2)ccc1[N+](=O)[O-]	8%	-1%	-25%	-14%	5%	0.35µM*
O=C(Nc1sc2c(c1C(=O)NCC1CCCO1)CCC2)c1cc(=O)c2ccccc2o1 (stereo not given)	/	-8%	/	/	/	/
CCOc1cc(NS(=O)(=O)CC)c(OCC)cc1NC(=O)c1ccco1	16µM*	4%	-18%	2%	0%	-14%
Cc1ccc(S(=O)(=O)N(C)C)cc1NC(=O)COC(=O)Cc1cccs1	3%	-3%	3%	0%	-2%	/
COc1cc2c(cc1OC)CN(C(=O)CSc1nc(C)cc(C)c1C#N)CC2	2.6µM*	-2%	?	1%	5%	-11%
Cc1ccccc1S(=O)(=O)Cc1ccc(C(=O)N2CCN(c3ccc(F)cc3)CC2)o1	?	3%	5%	3%	16%	2%
Cc1ccc(S(=O)(=O)N2CCN(c3cnn(-c4ccccc4)c(=O)c3Cl)CC2)cc1	8%	i	-8%	6%	-3%	1%
C=CCN(c1ccccc1OC)S(=O)(=O)c1cccc(C(=O)OCC(=O)c2c[nH]c3ccccc23)c1	23µM*	-2%	7%	-1%	1%	-8%
CCOc1ccc2oc(C(=O)N(C)CC(=O)Nc3ccc(OCC)c(OCC)c3)c(C)c2c1	?	-6%	-15%	-9%	0%	/
CCOc1ccccc1N(CC)C(=O)c1nn(C)c2c1CSc1ccccc1-2	9.2µM*	-8%	31%	0%	4%	3%[0.46 µM]
Nc1cc(-c2ccc(Br)cc2)[nH]n1	13µM*	-10%	0%	-2%	0%	-14%
Cc1cccc(/C=C/c2onc(C)c2S(=O)(=O)N2CCC(C(=O)N3CCCCCC3)CC2)c1	?	-3%	-8%	1%	1%	/
CNC(=O)c1ccc(NC(=O)CC23CC4CC(CC(C4)C2)C3)cc1	9.2µM*	-5%	0%	-16%	2%	/
CCN=C1S/C(=C\c2ccc(N3CCOCC3)cc2C)C(=O)N1CC	5.8µM*	7%	40%	0%	7%	-2%
Cc1ccc(CNc2nc(-c3cccnc3)nc3ccccc23)cc1	?	-3%	22%	-3%	5%	8%
N=c1c2c(ncn1Cc1ccco1)Oc1ccc3ccccc3c1C2c1ccccc1 (stereo not given)	15µM*	-6%	-9%	1%	4%	-3%
Cc1ccc(NC(=O)c2c(C)oc3ncn(C)c(=O)c23)cc1F	/	1%	/	/	/	/
CC(=O)c1ccc(NC(=O)Nc2ccc3c(c2)N(C)C(=O)CS3)cc1	18µM*	1%	0%	-1%	-1%	-5%
COc1ccc(-c2noc(CCCC(=O)N3CCN(c4cc(C)ccc4C)CC3)n2)cc1	?	1%	-13%	-1%	-1%	/
COc1cc(OC)c(NC(=O)Cc2c(C(=O)O)c(C)cn2C)cc1Cl	/	-1%	/	/	/	/
Cc1ccc(-n2ncc3c(N4CCCC(C)C4)ncnc32)c(C)c1 (stereo not given)	?	-5%	15%	2%	0%	12%
